Sampled rows, rich in hits. Any-hit rate of the full collection: about 0.93%.
CDC25B CDK2 inh – human CDC25B-CDK2/CyclinA binding inhibition. P30305+P24941. HTRF CDC25B-CDK2/CyclinA binding, anti-His/anti-Flag; stronger effect = higher value. z-score (test concentration not listed). hit rate 0.72% among 94,000; in the data active = z-score above about 3.2
TAR Tat displ – HIV-1 TAR-Tat binding disruption. HIV-1 TAR RNA, Tat peptide displacement FRET; stronger effect = higher value. z-score (no concentration beside the values). hit rate 0.6% among 100,000; active = z-score of 3 or more in at least 2 runs
* hit, by the source's call; . = no result given.

SMILES	CDC25B CDK2 inh	TAR Tat displ
Cc1c(C(=O)O)sc2ncnc(NCc3ccco3)c12	.	1.6
CN1CCN(c2cc(Nc3ccc4c(c3)OCO4)c3c4c(onc24)-c2ccccc2C3=O)CC1	10*	-7
CC(=O)N1CCOc2ccc(S(=O)(=O)N3CCC(C(=O)NC4CCCC4)CC3)cc21	.	17*
CCOC(=O)c1c(S(=O)(=O)N2CCCC(C(=O)NCCC3=CCCCC3)C2)c(C)n(C)c1C (stereo unspecified)	.	0.6
Cc1cc(C)n(-c2cc(Nc3ccc(F)cc3)ncn2)n1	.	-0.72
Cc1nn(-c2cccc(Cl)c2)c2nc(-c3ccco3)cc(C(F)(F)F)c12	0.7	-2.4
O=C1Nc2ccc(Br)cc2C(c2ccccc2)C1N1CCOCC1 (stereo unspecified)	0.09	.
NC(=O)C1CCN(C(=O)C2CCN(C(=O)c3cnn(-c4ccccc4)c3-n3cccc3)CC2)CC1	-0.71	-0.42
Cc1ccc(N2CSC3=C(C#N)C(c4cccs4)CC(=O)N3C2)cc1 (stereo unspecified)	4.1*	-0.6
O=C1CCCC2=C1C(c1cccs1)N(C(=O)NCc1ccco1)c1ccccc1N2 (stereo unspecified)	.	1.1
Cc1nonc1NC(=O)COc1ccc(Cl)cc1	-1.1	0.66
Cc1ccc(-c2cc(C(=O)O)c3c(-c4ccccc4)[nH]nc3n2)cc1	.	0.86
Cc1ccc(CSc2nc(-c3cccs3)nc3cc(=O)[nH]n23)cc1	.	0.81
Cc1cccc(-c2nnn3c2nc(NCc2ccco2)c2ccccc23)c1	-1.8	7.8*
O=C(Nc1ccc(Cl)cc1)c1cc2ccccc2c(=O)o1	-0.8	.
FC(F)(F)C(=C(SSCc1ccccc1)C(F)(F)C(F)(F)F)C(F)(F)F	4.3*	.
CCOC(=O)c1ccc(N2C(=O)c3n[nH]c(-c4cccs4)c3C2c2ccc(O)c(OCC)c2)cc1 (stereo unspecified)	.	2.8
O=C(O)c1ccc2c(c1)[C@@H]1C=CC[C@@H]1[C@H](c1ccccc1Br)N2	-0.76	0.61
Fc1ccccc1-n1ncc2c1ncn1nc(-c3ccccc3)nc21	-1.7	1.9
COc1ccc(OC)c(-c2noc(CSc3nnc(C)n3-c3cccc(C)c3)n2)c1	-2.4	-1.9
O=C(O)CSCC(=O)Nc1cc(C(F)(F)F)cc(C(F)(F)F)c1	8.4*	.
COC(=O)c1cnn(C(=O)Nc2c(C)cccc2C)c1C(OC)OC	-1.1	.
O=c1c(NCCc2ccc(Cl)cc2)c(-c2ccccc2)c1=O	.	6*
O=C1CC(NC2CCN(S(=O)(=O)c3ccccc3)CC2)C(=O)N1c1ccc(F)cc1 (stereo unspecified)	-1.2	2.4
O[C@H]1C=C2CCN3Cc4cc5c(cc4C(C23)[C@@H]1O)OCO5 (stereo partly specified)	.	20*
SMILES	CDC25B CDK2 inh	TAR Tat displ
Cn1c(=O)c2c3nc4ccccc4cc3c(=O)n(C)c2n(C)c1=O	20*	.
CCOc1ccc(C(=O)Nc2ccc3c(c2)C(=O)c2ccccc2C3=O)cc1	0.8	.
COC(=O)c1c(OC)cc2c(c1C)Oc1c(Cl)c(OC(C)=O)c(Cl)c(C)c1C(=O)O2	.	-0.25
CS(=O)(=O)N1CCN(c2ccc(NC(=O)CN3C(=O)c4ccccc4S3(=O)=O)cc2)CC1	1.2	0.69
CC(Sc1nnc(-c2ccncc2)o1)C(=O)Nc1ccc2c(c1)OCCO2 (stereo unspecified)	11*	1.3
Cc1ccc(C2CC(=O)N3CN(CCC(C)C)CSC3=C2C#N)cc1 (stereo unspecified)	5.2*	-2.1
O=C1C=CC(=O)N1c1ccccc1N1C(=O)c2ccccc2C1=O	-1.2	.
CC1CCCN(C(=O)CC(C)S(=O)(=O)c2ccc3c(c2)NC(=O)C(C)S3)C1 (stereo unspecified)	.	-1.9
Cc1cc2c3c(c1)C1C=CCC1C(C(=O)O)N3CC1CC=CC21 (stereo unspecified)	-1.2	.
O=C(Cn1cnc(S(=O)(=O)N2CCCC2)c1)N1CCN(C(=O)c2ccco2)CC1	.	-0.26
Cc1c(N)ccc2[nH]c(-c3ccc(N)cc3)nc12	-3.1	2.4
CCCn1c(COc2cccc(OC)c2)nc2ccccc21	-1.5	0.67
O=C(/C=C/c1ccc(O)c(O)c1)c1ccc(O[C@@H]2O[C@H](CO)[C@@H](O)[C@H](O)[C@H]2O)c(O)c1O	.	31*
CCCCn1c(=O)c2c(nc3n2CCN3c2ccc(C)cc2)n(C)c1=O	.	1
Cc1ccc(CNC(=O)C2=Cc3sc(C)c(C)c3CS2)cc1	.	0.81
Cc1nnc2c(Oc3ccc(Cl)cc3)nc3ccccc3n12	16*	0.92
Cc1ccc(Oc2nc3ccccc3n3c(C)nnc23)cc1C	0.64	.
COc1ccc(OC)c(-c2noc(Nc3ccc4c(c3)OCO4)n2)c1	.	1.7
O=S(=O)(NC1CCCCC1Nc1ccc(F)cc1)c1ccccc1 (stereo unspecified)	8.6*	2.9
O=S(=O)(CCc1ccccc1)NCCc1csc(-c2ccc(Cl)cc2)n1	.	0.01
O=C(COC(=O)c1ccc2nc3c4ccccc4c4ccccc4c3nc2c1)c1ccccc1	-2	.
CC1CCCC(NC(=O)C2(C)Cn3c(cc4sccc43)C(=O)N2Cc2ccc3c(c2)OCO3)C1C (stereo unspecified)	-4.4	1
CCSc1nc2ccc(NC(=O)c3sc4nc(-c5ccncc5)ccc4c3N)cc2s1	-0.72	1.6
O=C(CCc1nc2sc3c(c2c(=O)[nH]1)CCCCC3)N1CCN(c2ncccn2)CC1	.	2.5
O=C1c2ccccc2-c2onc3c(N4CCN(C(=O)c5ccco5)CC4)cc(NCc4ccco4)c1c23	1.6	15*
SMILES	CDC25B CDK2 inh	TAR Tat displ
CCC(O)c1nc2ccccc2n1Cc1ccccc1Cl (stereo unspecified)	-0.27	1.3
O=C(Cc1csc(-c2ccccc2)n1)Nc1nc(-c2ccccc2)cs1	0.55	0.46
COc1cccc(-c2nc(-c3cccs3)c(-c3cccs3)[nH]2)c1	-1.6	.
Cn1c(C(=O)Nc2ccc(S(N)(=O)=O)cc2)cc2c(=O)n3ccccc3nc21	.	27*
NCCn1c(-c2ccc(F)cc2)nc2ccccc21	.	-0.19
COc1ccc(NC(=O)NCc2nnnn2-c2ccccc2)cc1	.	0.4
CCc1nnc2sc(/C=C/c3ccco3)nn12	-1.1	8.4*
COc1cccc2c1Oc1nc(-c3ccc(Br)cc3)[nH]c(=O)c1C2	-0.14	0.47
Cc1c(C(=O)O)sc2ncnc(Nc3ccccc3F)c12	.	21*
Cc1nnc2sc(/C=C/c3ccco3)nn12	-1.1	11*
CC(=O)Oc1ccc(Cl)cc1C1OC(c2cccc(Br)c2)=NN1C(C)=O (stereo unspecified)	.	3.2
Cc1c(-c2ccn[nH]2)cnn1-c1c(Cl)cc(Cl)cc1Cl	-1.7	.
Brc1ccc(CNc2n[nH]c(-c3ccco3)n2)cc1	-2.7	1.8
CCn1c(C(=O)N2CCC(C(=O)NC(C)C34CC5CC(CC(C5)C3)C4)CC2)cc2sccc21 (stereo unspecified)	-0.26	.
N#CC1=C2SCN(c3ccccc3F)CN2C(=O)CC1c1cccc(F)c1 (stereo unspecified)	6.6*	0.19
CCc1nnc(NC(=O)Cn2c(=O)sc3ccccc32)s1	-0.08	.
c1coc(C2Oc3ccccc3C3CC(c4cccs4)=NN32)c1 (stereo unspecified)	-1.5	.
O=C(Nc1ccc(N2CCOCC2)cc1)C1=Cc2cc(Br)ccc2OC=C1	-1.5	0.39
COc1ccc(CNc2cc(C)nc3c(-c4ccc(OC)c(OC)c4)c(C)nn23)cc1	-2.5	0.44
O=C(O)c1ccc([C@@H]2Nc3c(F)cccc3[C@@H]3C=CC[C@@H]32)cc1	2.2	9.4*
COCCNC(=S)Nc1ccc2nc3c4ccccc4c4ccccc4c3nc2c1	11*	.
Cc1nc2cc(NCc3ccco3)ccc2n1C	16*	-0.08

Source: PubChem
